Abs 340nm: compound light absorbance at 340 nm, profiling panel, artefact control, biochemical, MLSMR library, data from PS, PMK, MK assays. 65,000 tested, under 10 active. compound absorbance at 340 nm, fold over control. fold change at 10 µM;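 active = at 10 µM dose, initial 340 nm absorbance at least 2 fold that of control wells; inactive = change under 2 fold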;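 also: initial absorbance extrapolated from kinetic A340 decline of NADH oxidation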
NADH enzymes: inhibitors of PK/LDH coupling enzymes, profiling panel, artefact control, biochemical, MLSMR library; hit rate 0.02% among 65,000; coupled PK/LDH NADH assays, four targets; IC50, µM (series often up to 10 µM), for the others: at the highest dose inhibition;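 active = single-dose screening hits from any of four coupled enzyme assays that gave an IC50 when retested across doses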;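 also: the DPM-DC format reads NADH fluorescence rather than 340 nm absorbance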
Spn MK inh: S. pneumoniae MK inhibitors, primary screen, biochemical, PK/LDH-coupled NADH absorbance. mevalonate kinase [Streptococcus pneumoniae D39]. purified MK, PK/LDH-coupled NADH absorbance 340 nm. inhibition, % at 10 µM. hit rate 0.48% among 65,000;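 active = ranked among the strongest by inhibition in the single 10 µM screen, a fixed top-ranked set picked for dose follow-up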
Spn DPM-DC inh: S. pneumoniae DPM-DC inhibitors, primary screen, biochemical, PK/LDH-coupled NADH fluorescence; calls only at 10 µM; hit rate 0.49% among 65,000; AID 556, 2006; purified DPM-DC;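 active = the 320 compounds with the highest percent inhibition in the single-dose primary screen, excluding strongly autofluorescent ones, cut at about 32% in these data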;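 also: kinetic rate of NADH fluorescence loss reporting ADP formed by the decarboxylase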
Spn PMK inh: S. pneumoniae PMK inhibitors, primary screen, biochemical, mevalonate pathway, pilot trial included. phosphomevalonate kinase (Streptococcus pneumoniae D39). purified PMK, PK/LDH-coupled NADH absorbance 340 nm. inhibition, % at 10 µM. hit rate 0.49% among 65,000. AID 539, 2006;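 active = top-ranked compounds by inhibition in the single 10 µM screen, taking a fixed number of the strongest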;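 also: 0% = full reaction with DMSO carrier and 100% = background rate without enzyme reaction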
Fluor 339 460: intrinsic fluorescence of library compounds, ex339/em460 – biochemical, MLSMR library, data from DPM-DC assay, artefact control, profiling panel; compound autofluorescence, ex339/em460 nm, NADH buffer; stronger effect = higher value; 1 = no-compound wells, NADH background; fluorescence fold increase at 10 µM; hit rate 5.5% among 65,000; AID 709, 2007;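 active = at 10 µM, mean starting fluorescence two-fold or more over control wells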;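 also: signal is the first read of a kinetic run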
Starred values were filed as active, the others as inactive. Most compounds without a hit are left out; they make up all but 6.5% or so of the library.

`CCCc1ccccc1OCCNC(C)=O` gave Abs 340nm 1, NADH enzymes 3%, Spn MK inh 8, Spn DPM-DC inh inactive, Spn PMK inh 7 and Fluor 339 460 1.1.
COc1ccc(-c2nnc(SCC(=O)NC(C)c3ccccc3)o2)cc1 (stereo not drawn) was read as Abs 340nm 1, NADH enzymes 2%, Spn MK inh 11, Spn DPM-DC inh inactive, Spn PMK inh 9 and Fluor 339 460 1.1.
COc1ccc(C2C3=C(CC(C)(C)CC3=O)N(CCN3CCOCC3)C3=C2C(=O)CC(C)(C)C3)cc1 was read as Abs 340nm 1, NADH enzymes 6%, Spn MK inh 0, Spn DPM-DC inh inactive, Spn PMK inh 0 and Fluor 339 460 3.4*.
COC(=O)c1[nH]c2cccc(OC)c2c1NC(=O)CN1CCOCC1 was read as Abs 340nm 1.1, NADH enzymes 3%, Spn MK inh 2, Spn DPM-DC inh inactive, Spn PMK inh 0 and Fluor 339 460 2.9*.
Screening N#CC(c1nc2ccccc2nc1N1CCCC1)S(=O)(=O)c1ccccc1 (stereo not drawn) returned Abs 340nm 1.1, NADH enzymes 9%, Spn MK inh 12, Spn PMK inh 5 and Fluor 339 460 2.3*.
`CCOc1ccc(-c2nnc(SCC(=O)N3CCN(c4ccccc4)CC3)o2)cc1` gave Abs 340nm 1, NADH enzymes 4%, Spn MK inh 11, Spn DPM-DC inh inactive, Spn PMK inh 26* and Fluor 339 460 1.1.
Screening N#Cc1c(-c2cccs2)cc(-c2ccccn2)nc1N returned Abs 340nm 1, NADH enzymes 10%, Spn MK inh 6, Spn PMK inh 13 and Fluor 339 460 3.8*.
For C#C[C@]1(O)CC[C@H]2[C@@H]3CCc4cc(O)ccc4[C@H]3CC[C@@]21C the results were Abs 340nm 1, NADH enzymes 1%, Spn MK inh 4, Spn DPM-DC inh inactive, Spn PMK inh 0 and Fluor 339 460 1.1.
Screening CCOC(=O)Nc1cc(=O)c2ccccc2o1 returned Abs 340nm 1, NADH enzymes 3%, Spn MK inh 2, Spn DPM-DC inh inactive, Spn PMK inh 0 and Fluor 339 460 1.6.
For N#Cc1nc(-c2ccccc2F)oc1NC1CCCCC1 the results were Abs 340nm 1.1, NADH enzymes 2%, Spn MK inh 3, Spn PMK inh 0 and Fluor 339 460 2.1*.
Screening Cc1ccc2c(c1)c1c(n2CC(O)CN2C(=O)CNC2=O)C(=O)CCC1 (stereo not drawn) returned Abs 340nm 1.1, NADH enzymes 8%, Spn MK inh 9, Spn PMK inh 7 and Fluor 339 460 2*.
COc1ccc(CCn2c(N)c(C#N)c3nc4ccccc4nc32)cc1OC was read as Abs 340nm 1, NADH enzymes 6%, Spn MK inh 8, Spn DPM-DC inh inactive, Spn PMK inh 0 and Fluor 339 460 1.6.
`Cc1cc(F)ccc1S(=O)(=O)Nc1ccccc1C(=O)Nc1ncn[nH]1` gave Abs 340nm 1, NADH enzymes 5%, Spn MK inh 9, Spn PMK inh 0 and Fluor 339 460 2.3*.
`N#Cc1nc(-c2cccs2)oc1NCCN1CCOCC1` gave Abs 340nm 1.1, NADH enzymes 4%, Spn MK inh 0, Spn PMK inh 7 and Fluor 339 460 2.4*.
For CN1CCc2c(n(CC(O)CN3C(=O)c4ccccc4S3(=O)=O)c3ccccc23)C1=O (stereo not drawn) the results were Abs 340nm 1, NADH enzymes 2%, Spn MK inh 5, Spn DPM-DC inh inactive, Spn PMK inh 0 and Fluor 339 460 1.1.
Screening COCC(=O)Nc1nc2n(n1)C(c1ccccc1)CC(c1ccc(OC)cc1)N2 (stereo not drawn) returned Abs 340nm 1.1, NADH enzymes 8%, Spn MK inh 8, Spn DPM-DC inh inactive, Spn PMK inh 3 and Fluor 339 460 2.7*.
For CC(C)Sc1nc(-c2cccs2)nc2c1c(=O)n(C)c(=O)n2C the results were Abs 340nm 1.1, NADH enzymes 9%, Spn MK inh 8, Spn DPM-DC inh inactive, Spn PMK inh 14 and Fluor 339 460 1.4.
For CCOc1ccc2nc(NC(=O)C3CCN(c4cnccn4)CC3)sc2c1 the results were Abs 340nm 1, NADH enzymes 10%, Spn MK inh 0, Spn DPM-DC inh inactive, Spn PMK inh 11 and Fluor 339 460 2.6*.
`Cc1ccc(-c2cc(-c3ccccc3Cl)c(C#N)c(N)n2)o1` gave Abs 340nm 1.1, NADH enzymes 8%, Spn MK inh 15, Spn PMK inh 0 and Fluor 339 460 2.3*.
Screening CC(C)(C)NC(=O)CSc1ncnc2c1nnn2Cc1ccccc1Cl returned Abs 340nm 1, NADH enzymes 13%, Spn MK inh 0, Spn DPM-DC inh inactive, Spn PMK inh 40* and Fluor 339 460 1.1.
For Cc1oc2cc3c(C(=O)N4CCN(C)CC4)c(C)oc3cc2c1C(=O)N1CCN(C)CC1 the results were Abs 340nm 1, NADH enzymes 12%, Spn MK inh 9, Spn DPM-DC inh inactive, Spn PMK inh 22 and Fluor 339 460 1.
COC(=O)c1cc(OC)c(OC)cc1NC(=O)c1c(C)noc1C was read as Abs 340nm 1.1, NADH enzymes 1%, Spn MK inh 4, Spn DPM-DC inh inactive, Spn PMK inh 0 and Fluor 339 460 1.1.
`COc1ccccc1/C=C/CN1CC(C)OC(C)C1` (stereo not drawn) gave Abs 340nm 1.1, NADH enzymes 16%, Spn MK inh 48*, Spn DPM-DC inh inactive, Spn PMK inh 0 and Fluor 339 460 1.1.
`CCc1cc2c(=O)c(Oc3ccccc3F)c(C)oc2c(CN(C)C)c1O` gave Abs 340nm 1.2, NADH enzymes 13%, Spn MK inh 2, Spn PMK inh 23 and Fluor 339 460 2.2*.
`COC(=O)c1ccc(CSc2nc3scc(-c4cccs4)c3c(=O)[nH]2)o1` gave Abs 340nm 1.1, NADH enzymes 5%, Spn MK inh 0, Spn DPM-DC inh inactive, Spn PMK inh 16 and Fluor 339 460 1.1.
Screening CCCc1cc(=O)oc2cc3oc(C)c(C)c3cc12 returned Abs 340nm 1, NADH enzymes 2%, Spn MK inh 0, Spn DPM-DC inh inactive, Spn PMK inh 6 and Fluor 339 460 1.5.
`Cc1occc1-c1nnc(SCC(=O)c2cc3ccccc3oc2=O)o1` gave Abs 340nm 1, NADH enzymes 5%, Spn MK inh 9, Spn DPM-DC inh inactive, Spn PMK inh 6 and Fluor 339 460 1.3.

Screening results (PubChem BioAssay)
